The panel holds about 83,000 compounds, 20% with a hit somewhere; the sample as a whole holds those more often.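 Values shown are percent growth following 48 h exposure of cells in 96-well plates to a single concentration of compound; below 10 was considered active.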 Values without a mark were called inactive. Active and inactive are the calls of the source.
What follows are compounds tested on MDA-MB-468 breast (assay: NCI-60 one-dose screen, 48 h (100 = growth as untreated, 0 = no growth, -100 = all killed)). Conditions: 10 µM unless noted.

Row | Structure (SMILES) | growth
1 | CCCCCN1C=C/C(=C\C(=O)N2CCCc3ccccc32)c2ccccc21 | 40%
2 | CN1CCN(c2nc(-c3csc(-c4ccncc4)n3)cc3ccccc23)CC1 | 25.8%
3 | COc1ccc(C2c3ccc4ccccc4c3Oc3nc(C)[nH]c(=O)c32)cc1 (stereo not given) | 111%
4 | CC(C)[C@H](CO)Nc1nc(Nc2ccc(C(=O)NCCNS(=O)(=O)c3cccc4c(N(C)C)cccc34)c(Cl)c2)c2ncn(C(C)C)c2n1 | -14.1% (active)
5 | CNCCCNCCCN1C(=O)c2ccc3c4c(ccc(c24)C1=O)C(=O)N(CCCNCc1ccccc1OC)C3=O | -69.5% (active)
6 | CC[C@@](C)(NC(=O)C(C)(C)NC(=O)[C@@H](NC(=O)[C@@H]1CCCN1C(=O)C(C)(C)NC(=O)[C@H](CC(C)C)NC(=O)CNC(=O)C(C)(C)NC(=O)[C@@H](NC(=O)C(C)(C)NC(=O)[C@H](CCC(N)=O)NC(=O)[C@H](C)NC(=O)C(C)(C)NC(=O)[C@H](C)NC(=O)C(C)(C)NC(=O)[C@@H]1CCCN1C(=O)C(C)(C)NC(C)=O)C(C)C)C(C)C)C(=O)N[C@@H](CCC(N)=O)C(=O)N[C@@H](CCC(N)=O)C(=O)N[C@H](CO)Cc1ccccc1 | -3.95% [4.25 µM] (active)
7 | Cc1ccc2c(-n3nc(C#N)c(C#N)c3N)cc(=O)[nH]c2c1 | 92.6%
8 | COc1cc(OC)cc(-c2cncn2-c2ccc(-c3nc4cc(OC)cc(OC)c4s3)cc2)c1 | 4% (active)
9 | CCOC(=O)CCCS(C)(=O)=O | 126%
10 | O=C(NC(Cc1cn(Cc2ccccc2)cn1)C(=O)O)OCC1c2ccccc2-c2ccccc21 (stereo not given) | 107%

Reference: PubChem BioAssay (NCI)
